# LmPK inh: LmPK (Leishmania mexicana) enzyme inhibition | 290,000 compounds, 0.37% hits | purified LmPK, Kinase-Glo ATP luminescence, 1 h | Potency, µM (highest dose often 57.5 µM), most hits filed as inhibitors | Q27686 | AID 1721; active means well fitted curve in the direction sought with a large enough effect; inconclusive means small, poorly fitted or top-dose-only effect, or another doubt; inactive means no such curve, though single readings can be large; an effect the other way counts as inactive or inconclusive
# Target sequence (Q27686 whole entry, looked up): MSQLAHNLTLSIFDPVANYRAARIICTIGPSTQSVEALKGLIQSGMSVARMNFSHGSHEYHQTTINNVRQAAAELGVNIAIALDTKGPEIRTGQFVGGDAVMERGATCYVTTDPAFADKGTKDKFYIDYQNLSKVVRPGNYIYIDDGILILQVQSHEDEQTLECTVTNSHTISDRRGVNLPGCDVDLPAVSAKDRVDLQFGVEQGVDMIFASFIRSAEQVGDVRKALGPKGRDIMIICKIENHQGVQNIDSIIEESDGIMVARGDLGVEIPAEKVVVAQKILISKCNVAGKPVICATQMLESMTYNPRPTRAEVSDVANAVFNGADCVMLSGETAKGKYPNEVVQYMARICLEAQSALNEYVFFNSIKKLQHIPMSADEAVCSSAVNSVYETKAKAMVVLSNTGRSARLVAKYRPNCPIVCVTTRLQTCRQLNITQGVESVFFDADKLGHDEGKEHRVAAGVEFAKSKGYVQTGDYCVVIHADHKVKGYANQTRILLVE
#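 0.1 nM LmPK, 0.5 mM PEP, 0.1 mM ADP; 50 mM imidazole pH 7.2, 7 mM MgCl2, 50 mM KCl; 1 h RT. Kinase-Glo luminescence readout, normalized to no-enzyme (full inhibition) and uninhibited wells.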
# NS1 inh: inhibitors of influenza NS1 protein function | AID 2326 | Potency, µM (series often up to 46.1 µM) | 270,000 compounds, 0.4% hits; further: actives are rising curves; nearly all actives have a fitted effect of over 50% in size
#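 In this qHTS, NS1 from influenza A is expressed in budding yeast, where it slows growth. Cells are switched from glucose to 2% galactose medium (pH 6.0, -URA), treated with compound, and growth recovery is read at OD600.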
# Shiga inhibitor: Shiga toxin inhibition; Vero cells, Shiga toxin protein synthesis inhibition reporter; inhibition, % at 38.7 µM; 290,000 compounds, 9.2% hits; AID 2315; in the data active means inhibition mostly above about 28%, no sharp cut-off; inactive means mostly below about 43%
# Tb PYK inh: T. brucei pyruvate kinase inhibition | Q57TT1 | TbPYK enzyme, Kinase-Glo Plus ATP luminescence, 45 min | Potency, µM (top dose mostly 76.8 µM), most hits filed as inhibitors | 410,000 compounds, 0.12% hits | AID 624173; active means well fitted curve in the direction sought with a large enough effect; inconclusive means small, poorly fitted or top-dose-only effect, or another doubt; inactive means no such curve, though single readings can be large; an effect the other way counts as inactive or inconclusive; further: nearly all actives have a fitted effect of over 50% in size
#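 Screened from lowest to highest concentration, compounds were pinned into TbPYK/substrate mixtures, and ADP (130 uM final) was added. Plates sat at room temperature for 45 min prior to Kinase-Glo Plus detection by luminescence.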
# CHX counter: counter-screen hit for Shiga toxin inhibitors, cycloheximide. max response, %. 300,000 compounds, 12% hits. AID 2314. cell reporter, cycloheximide protein synthesis inhibition counterscreen; in the data active means max response mostly above about 13%, no sharp cut-off; inactive means mostly below about 14%; further: read at 38.3 µM for the half of the compounds with a filed dose
# SARS PLpro yeast: blocks SARS-CoV papain-like protease in a yeast assay | S. cerevisiae expressing SARS-CoV PLpro, growth rescue | Potency, µM (highest dose often 32.9 µM), actives largely listed as activators | 330,000 compounds, 0.19% hits | AID 485353; further: nearly all actives have a fitted effect of over 55% in size
# Numbers stand for hits; 0 = inactive; ? = inconclusive; - = not tested or not shown; + = active, no number; [ ] = dose if it differs, or a comment. Many of the other results were omitted from the sample, so hits are more common in it than they were. Unless noted, the call rests on the fitted dose curve.
SMILES,LmPK inh,NS1 inh,Shiga inhibitor,Tb PYK inh,CHX counter,SARS PLpro yeast
C=CCSc1nc2c(cc1C#N)CCC2,0,0,0,0,16,0
Brc1c(C[n+]2ccccc2)nc2ccccn12,0,0,0,0,0,0
CCOc1ccccc1C(=O)N[C@H](C(=O)Nc1nc2c(s1)CCCC2)C(C)C,0,0,38,0,21,0
CC/C(C)=N/Nc1nc(-c2cc3cccc(OC)c3oc2=O)cs1,?,0,53,0,47,0
COc1ccc(NC(=O)CSc2nc(-c3ccco3)cc(C(F)(F)F)n2)c(OC)c1,-,-,-,0,-,-
Cc1nn(-c2ccc(C(=O)O)cc2)c(C)c1Cl,0,0,58,0,25,0
CN(C)c1ccc(/C=C/c2cc[n+]([O-])cc2)cc1,0,0,172,-,42,0
CN(Cc1nc(-c2cccs2)no1)CC(O)c1ccccc1 (stereo unspecified),0,0,56.2,0,44.0,0
Cc1ccccc1C(=O)Nc1ccc(S(=O)(=O)N2CCC(c3nc4ccccc4s3)CC2)cc1,-,-,-,0,-,-
CN(C)/C=N/c1ncc(C(=O)c2ccccc2)s1,0,0,66,0,52,0
Cc1cccc(N=C2NN=C(c3ccccc3F)CS2)c1C,0,-,51,0,34,0
C=CCOc1ccc(CNc2nccs2)cc1,0,0,55.0,0,22.3,0
CN(C)C(=O)c1cc(C(=O)c2ccccc2F)c[nH]1,0,0,0,0,0,0
Cc1nc2ccc(C(=O)c3ccccc3)cc2[nH]1,0,0,52.9,?,34.3,0
Cc1csc(NC(=O)c2ccc3c(=O)n4c(nc3c2)CCCCC4)n1,0,0,63,0,27,0
Cc1cnc(C(=O)OC(C(=O)c2ccccc2)c2ccccc2)cn1 (stereo unspecified),-,-,-,0,-,0
Cc1nc(SCC(=O)c2c[nH]c3ccccc23)n[nH]1,0,0,0,0,0,0
COc1cc2c(cc1OC)CN(C(=O)CCNS(=O)(=O)c1ccccc1F)CC2,0,0,0,0,0,0
CC(=O)C1=C(C)Nc2cc(C(F)(F)F)ccc2S1,0,0,0,?,0,0
Cc1ccc(NC(=O)/C(C#N)=C/c2ccccc2C(F)(F)F)cc1,0,0,0,0,27,0
CCCN1CCN(CCCNC(=O)CN2C(=O)COc3ccc(C(C)(C)C)cc32)CC1,-,-,-,0,-,-
COc1cccc(NC(=O)c2ccccc2Oc2ccccc2)c1,0,0,0,0,0,0
N#CCC(=O)Nc1ccc(C(=O)OCC(=O)N=c2sccn2Cc2ccccc2Cl)cc1,-,-,-,0,-,0
Cc1cc(C)cc(OCC(=O)NC2=NCCS2)c1,0,0,0,0,0,0
COC(=O)c1c(-c2ccccc2)c[nH]c1C,0,0,82,0,24,0
SMILES,LmPK inh,NS1 inh,Shiga inhibitor,Tb PYK inh,CHX counter,SARS PLpro yeast
O=C(NCCc1ccccc1)c1ccc(-c2ccccc2Cl)o1,0,0,0,0,0,0
Cc1ccc(NC(=O)[C@@H](C)NC(=O)[C@@H]2Cc3ccccc3CN2)cc1,0,0,0,0,24,0
O=C(/C=C/c1ccco1)Nc1sc2c(c1C(=O)O)CCC2,0,0,52,0,43,0
CCCN(CCC)c1ncnc2c1cnn2-c1ccc(OC)cc1,0,0,66,0,30,0
CCSc1nc2ccccc2n1C(=O)/C=C/c1ccc(OC)c(OC)c1,0,0,0,0,13,0
COc1ccccc1-c1nc(C#N)c(N2CCCCCC2)o1,0,0,0,0,0,0
O=C(/C=C/Nc1ccc(F)cc1)c1ccc(Br)cc1,0,0,116,0,30,0
COc1cccc(NC(=O)CN(C)CC(=O)Nc2cccc(C(F)(F)F)c2)c1,0,0,0,0,0,0
Cc1ccc(C(=O)N2CCc3cc(CNC(=O)CCc4ccccc4)ccc32)cc1,-,-,-,0,-,-
CC(=O)N(C1=C(Cl)C(=O)c2ccccc2C1=O)C1CCCCC1,2.8µM,0,0,0.89µM,0,0
C=CCn1c(CNC(=O)c2ccco2)nnc1SCC(=O)c1ccccc1,0,0,0,?,12,0
S=C=Nc1ccccn1,0,0,0,0,26.7,0
Cc1cccc(/C=C/c2nc3ccccc3c(=O)[nH]2)c1,?,0,112,0,29,0
O=C(c1ccco1)N1CCN(Cc2ccc(Cl)cc2)CC1,0,0,0,0,0,0
O=C(/C=C\c1ccco1)c1ccc(NC(=O)c2ccco2)cc1,0,0,0,0,26,0
CCOC(=O)C1(Cc2ccccc2Cl)CCN(S(C)(=O)=O)CC1,0,0,0,0,0,0
Cc1ccnc(N/N=C/c2ccccc2)n1,?,0,57,0,28,0
O=C(NNc1ccc(Cl)nn1)c1ccc(Cl)cc1,0,0,0,0,0,0
Cc1cc2cc(C=C(C#N)C#N)c(Cl)nc2cc1C,0,0,+,0,25,0
CCOC(=O)c1cc(-c2ccc(C)cc2)n(CCC(=O)NCCc2ccc(C)cc2)c1C,-,-,-,0,-,-
Clc1ccc(Sc2cc(Cl)c(Cl)cc2Cl)cc1,-,-,0,-,0,-
O=C(Nc1ccccc1)N1CCOCC1,0,0,0,0,0,0
CCN(Cc1ccc(OC)cc1)c1ccc(-c2nc(-c3ccncc3)no2)cc1[N+](=O)[O-],-,-,-,0,-,-
CCn1c(SCC(=O)NC(C)C)nnc1-c1cccs1,0,0,0,0,0,0
Cc1c(C(=O)Nc2ccc(-n3c(C)nc4ccccc4c3=O)cc2)cccc1[N+](=O)[O-],-,-,-,0,-,-
CC1=C(O)C(=O)C(c2c(C)cc(C)c(Br)c2C)=C(O)C1=O,-,-,-,0,-,-
COc1ccc(S(=O)(=O)Cc2ccc(C(=O)N3CCN(c4cc(C)ccc4C)CC3)o2)cc1,0,0,0,0,14,0
CCOc1cccc2sc(N(Cc3cccnc3)C(=O)c3ccco3)nc12,-,-,-,0[15.4 µM],-,-
COc1ccc(-c2cc3nc[nH]c(=O)c3s2)cc1,0,0,0,0,35.2,0
Cn1nc(C2CC2)cc1NC(=O)C1(C)CCN1C(=O)c1ccccc1CCc1ccccc1 (stereo unspecified),-,-,-,0,-,-
